# Bioassay records (PubChem)
# FBW7 act: human FBW7 E3 ligase activation, primary screen | AlphaScreen FBW7–phospho-cyclin E peptide binding, activator screen | hit rate 0.13% among 650,000 | Q969H0 | AID 1259310 | normalized activity (activation), % at 26.1 µM; in the data active = normalized activity above about 1.9%;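 note: purified mutant Fbw7 with reduced substrate affinity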
# MITF inh: human MITF inhibition, primary screen | inhibition, % at 2.6 µM | hit rate 0.91% among 650,000 | AlphaScreen MITF homodimerization, bead proximity signal | O75030; in the data active = inhibition above about 50%;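 note: 0% = vehicle wells with protein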
# Target sequence (O75030 whole entry, looked up): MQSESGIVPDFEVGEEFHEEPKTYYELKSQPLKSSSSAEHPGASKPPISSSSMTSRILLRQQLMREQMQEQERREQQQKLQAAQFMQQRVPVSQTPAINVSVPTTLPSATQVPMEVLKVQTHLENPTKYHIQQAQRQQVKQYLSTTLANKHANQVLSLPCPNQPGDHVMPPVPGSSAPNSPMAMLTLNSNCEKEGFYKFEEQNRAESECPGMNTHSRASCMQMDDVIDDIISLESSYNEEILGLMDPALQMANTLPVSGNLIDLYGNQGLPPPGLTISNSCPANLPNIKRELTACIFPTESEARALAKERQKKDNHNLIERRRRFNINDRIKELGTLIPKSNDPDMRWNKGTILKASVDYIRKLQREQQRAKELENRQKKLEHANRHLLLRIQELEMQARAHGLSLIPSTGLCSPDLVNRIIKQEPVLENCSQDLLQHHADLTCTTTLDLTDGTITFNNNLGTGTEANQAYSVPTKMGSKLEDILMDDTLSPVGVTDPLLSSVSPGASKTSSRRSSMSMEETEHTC
# GPR151 activ: human GPR151 activation. Q8TDV0. PathHunter beta-arrestin GPR151 cells, luminescence. activation, % at 11.2 µM. hit rate 1% among 650,000; in the data active = activation above about 4.9%;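 note: 0% = median of compound wells and 100% = cells with positive control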
# TEAD-YAP block: TEAD-YAP interaction inhibition; HEK-TIYL cells, TEAD-Gal4/YAP UAS-luciferase luminescence; inhibition, % at 9.12 µM; hit rate 1.4% among 640,000; in the data active = inhibition above about 32%;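 note: 0% = median of test compound wells and 100% = reference inhibitor wells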
# Active calls of the source: *; . = no result shown. A selection: hits, their analogues and other compounds. The true share with any hit is near 3.5%.
SMILES,FBW7 act,MITF inh,GPR151 activ,TEAD-YAP block
CC(=O)Nc1sc2c(c1C#N)CCN(C(C)=O)C2,0,-12,1,7
C/C(CC(=O)Nc1cccc(C(F)(F)F)c1)=N\NC(=O)c1ccc2ccccc2c1,0,7,0,51*
Cc1ccc2oc(-c3cccc(N)c3)nc2c1,0,4,-9,-6
COC(=O)C(=O)CC(=O)c1ccc(C)cc1C,0,10,3,5
CCc1ccccc1NC(=O)c1ccc(NCc2ccc(OC)cc2)c([N+](=O)[O-])c1,0,2,0,57*
Cc1cccc(-n2ncc3c(Nc4cc(C)ccc4C)ncnc32)c1,0,-5,-2,45*
Cc1ccnc(NC(c2cccs2)c2ccc3cccnc3c2O)c1 (configuration not stated),-2,9,0,52*
COc1cc(C(=O)/C=C/c2ccc(OCC(N)=O)cc2)cc(OC)c1OC,2.0*,14,0,-1
CC(=O)NC1(c2ccccc2)CCN(C(=O)C2CC2)CC1,0,-9,3,2
COc1cc(/C=C2\Oc3c(ccc(O)c3CN3CCCC3)C2=O)cc(OC)c1OC,0,-1,1,32*
COc1cccc2sc(=NC(=O)c3cccc(Oc4ccccc4)c3)n(C)c12,0,2,3,3
Oc1ccc(CN2CCN(c3ccccc3)CC2)c2cccnc12,0,31,0,5
COc1ccccc1OCC(=O)O/N=C(\N)c1cccnc1,0,9,-1,-27
Cn1c2ccccc2n2cc(-c3ccccc3)nc12,1,13,-1,29
Fc1ccc(-c2cc(N3CCC4(CC3)OCCO4)nc(-c3ccccn3)n2)cc1,0,9,-1,15
COc1ccc(Nc2ccnc3c(-c4cccc(CO)c4)cnn23)cn1,0,5,-3,98*
c1nc2nc(Nc3ccc(N4CCOCC4)cc3)nc(Nc3ccc4c(c3)OCO4)c2[nH]1,1,21,0,45*
CCOc1ccc(C(=O)c2cc([N+](=O)[O-])ccc2N2CCOCC2)cc1,0,9,0,60*
Cc1cc(NCc2cccc(C(F)(F)F)c2)nc(Oc2ccccc2)n1,1,18,2,67*
O=C1CC2(CCCCCC2)Oc2ccc(O)cc21,0,1,0,5
O=C1CCCN1CCCNc1ccnc(NCCCN2CCCC2=O)n1,0,7,2,-6
COC(CN1C(=O)C(=O)/C(=C(\O)c2ccccc2)C1c1ccccc1)OC (configuration not stated),0,-1,1,7
COc1ccc(CCNC(=O)CCc2c(C)nc3nc[nH]n3c2=O)c(OC)c1,1,9,1,-8
c1ccc(CN2CCC(Nc3ncnc4ccccc34)CC2)cc1,0,-10,0,33*
CCn1c(SCC(=O)Nc2ccc(OC)cc2)nnc1-c1cccs1,0,5,1,10
SMILES,FBW7 act,MITF inh,GPR151 activ,TEAD-YAP block
COc1cc(C=O)ccc1OCc1nnnn1-c1ccccc1,2.0*,17,-1,11
CCOC(=O)c1c(C)[nH]c(C)c1C(=O)CSc1nc(-c2ccccc2)cn1N,0,8,1,1
CCCNc1nc(-c2ccc(N3CCN(C)CC3)cc2)nc2c1ncn2-c1ccsc1,0,14,-3,28
O=C1ON=C(c2ccccc2)/C1=C\c1ccccc1OCc1ccc(Cl)cc1,0,68*,1,-38
COc1ccc(C2CC(=O)C3=C(C2)Nc2ccccc2NC3c2ccc(OC(=O)c3cccs3)c(OC)c2)cc1 (configuration not stated),0,5,0,4
COc1ccc(-n2nc3c(c2NC(=O)/C=C\c2ccco2)CSC3)cc1,0,-1,2,-5
c1cn(-c2ccc(Nc3nc(NCCN4CCOCC4)c4ncn(-c5ccsc5)c4n3)cc2)cn1,0,-5,1,46*
CCOc1ccc(N(Cc2nnc3n2CCCCC3)C(=O)Nc2ccccc2OC)cc1,0,2,1,8
C/C=C/c1ccc(OCCNCC(C)O)c(OC)c1 (configuration not stated),0,47,0,-11
CCc1ccc(C2C3=C(Nc4c2c(=O)[nH]c(=O)n4CCOC)c2ccccc2C3=O)cc1 (configuration not stated),0,-4,-1,43*
COC(=O)C1=C(C)N(Cc2ccccc2)C2=C(C(=O)c3ccccc3)C(c3ccccc3)[C@@](O)(C(=O)OC)C(=O)N2[C@@H]1c1ccccc1 (some centres not stated),0,4,2,.
CCn1c(C)nc2cc(-c3nc4n(n3)Cc3ccccc3-4)ccc21,0,-12,-12,103*
CC(C)(C)c1ccc(-c2nc(-c3ccccc3)no2)cc1,0,0,1,77*
COc1cc(/C=C2/C(=O)N(c3ccc(Cl)c(C(=O)O)c3)N=C2C)c(Cl)cc1O,0,-10,0,-2
COc1ccc(CCNc2nc(Nc3ccc(N4CCOCC4)cc3)nc3nc[nH]c23)cc1,0,15,3,49*
Cc1ccc(C)c(NC(=O)CSc2cn(CC(=O)N3CCOCC3)c3ccccc23)c1,1,6,0,-3
O=C(CSc1nnc2c(n1)[nH]c1ccc(Cl)cc12)NCc1ccc2c(c1)OCO2,0,3,0,9
COc1cc(/C=C2\C(=O)ON=C2C)cc(Cl)c1OC(C)C,0,75*,0,-4
CC(=O)N1CCc2c(sc(NC(=O)/C=C/c3ccccc3Cl)c2C#N)C1,0,-3,1,50*
Cc1ccccc1Nc1nc(Cl)nc(Nc2ccccc2C)n1,0,5,1,45*
O=C(CN1N=C(c2ccccc2)Cn2c(cc3sccc32)C1=O)NCCCn1ccnc1,0,-12,1,-9
CC1=C(C(=O)Nc2ccc(Br)cc2)C(c2ccc(O)cc2)NC(=O)N1 (configuration not stated),2.8*,24,-2,-5
COc1cccc(NC(=O)c2cnc(N3CCN(c4ccccc4OC)CC3)c3ccccc23)c1,0,5,0,20
COCCNc1ccc2ncc(-c3ccc(O)cc3)n2n1,0,-22,1,58*
Nc1ccc(Oc2cccc(-c3ccc(N)cc3)c2)cc1,0,6,0,46*
SMILES,FBW7 act,MITF inh,GPR151 activ,TEAD-YAP block
CCCn1c(-c2ccc(N)cc2)nc2ccccc21,0,2,-8,35*
CCOc1ccc(NC(=O)c2c(Cl)ccc(Cl)c2OC)cc1,0,1,-1,9
Clc1ccc(-c2cnnc(NCC(c3cccnc3)N3CCOCC3)n2)cc1 (configuration not stated),0,-7,-2,-8
NC(=O)C(=O)N/N=C/c1ccc(O)c(O)c1,0,10,1,0
O=c1cc(-c2ccccc2)oc2cc(O)c(O)cc12,0,2,0,70*
O=C(NC1CC1)c1ccc(-c2nc(Nc3ccccc3)c3ncn(-c4ccsc4)c3n2)cc1,25*,13,1,23
CCOC(=O)c1ccccc1NC(=O)Cn1c(-c2nonc2N)nc2ccccc21,0,2,0,52*
Cc1nc(C)c(C(=O)N2CCN(Cc3csc(-c4ccccc4)n3)CC2)s1,0,1,1,40*
